Measurements reported in ChEMBL document CHEMBL4513216, “Probing the Open Global Health Chemical Diversity Library for Multistage-Active Starting Points for Next-Generation Antimalarials” (ACS Infect Dis, 2020).
Out of some 69,000 compounds screened, about 8,600 (12%) showed an effect of 50% or more. The list comes from a sample in which strong results are over-represented; it also holds similar structures and randomly drawn compounds.

These compounds were tested on Plasmodium berghei (assay: Screen against P. berghei liver stage (PbLuc), transformed with Luciferase, at 10uM). Details: tested at 10 uM.
Assay type: functional, HepG2

Which INHIBITION does the source give for `Cc1nn(C)c(N(C)C)c1CNC1CCc2c(Cl)cccc21` (centres undefined) here?
The INHIBITION was 19.915%.

With `CC(=O)N1CCC2(C=C(C(=O)NC3CC3)c3ccccc32)CC1` as the compound, how does the INHIBITION read?
Its INHIBITION is -25.8%.

For `CCOC1COC2(CCN(Cc3ccc(C)c(C)c3)CC2)C1` (centres undefined), which INHIBITION is on record?
The INHIBITION was 30.9%.

With `Cc1ccc(N2C[C@H](C(=O)NCC3CC3)[C@@H]3CCO[C@@H]3C2)nn1` as the compound, how does the INHIBITION read?
The INHIBITION was 42.7%.

With `Cc1ccc(N2CCCN(C(=O)CC3C=CCC3)CC2)nn1` (centres undefined) as the compound, how does the INHIBITION read?
Its INHIBITION is -0.113%.

For `CCSCc1ccc(C(=O)N2CCCN(CC(N)=O)CC2)cc1`, which INHIBITION is on record?
The INHIBITION was -40.5%.

With `C1CN(Cc2noc(C3CC3)n2)CCN(Cc2nnc(C3CC3)o2)C1` as the compound, how does the INHIBITION read?
Its INHIBITION is 74.9%.

How did the INHIBITION turn out when `CCN1CC(COC(=O)c2ccc(N(C)C)cc2F)CC1=O` (centres undefined) was run?
Its INHIBITION is -56.7%.

`COc1ccc(OC)c(CN(Cc2ccco2)Cc2[nH]cnc2C)c1` was tested. Which INHIBITION did it give?
Its INHIBITION is 26.1%.

How did the INHIBITION turn out when `COc1ccc(C[C@H]2CN(C(=O)c3cscn3)CC[C@@H]2OC)cc1` was run?
The INHIBITION was 22.3%.

How did the INHIBITION turn out when `CC(C)CC(C)N(C)Cc1nnc(-c2ccco2)o1` (centres undefined) was run?
Its INHIBITION is -17.5%.

For `CSCc1cccc(S(=O)(=O)N2CCCC2)c1`, which INHIBITION is on record?
Its INHIBITION is 33.3%.

How did the INHIBITION turn out when `Cc1cc(C)n(-c2cncc(NCCNC(=O)C(C)C)n2)n1` was run?
Its INHIBITION is -23.5%.

How did the INHIBITION turn out when `Cc1nc(C)c(CC(=O)Nc2nc(C)c(C)s2)c(=O)[nH]1` was run?
The INHIBITION was 21.1%.

How did the INHIBITION turn out when `CCc1cc(=O)n(CC(=O)N2CCCC2)c(-c2ccccc2)n1` was run?
Its INHIBITION is 4.35%.

With `O=C1[C@@H]2CCN(CC3CCOCC3)C[C@@H]2OCCN1c1ccccc1` as the compound, how does the INHIBITION read?
Its INHIBITION is -37.8%.

`Cn1cc([C@@H]2CN(S(=O)(=O)c3cccs3)C[C@H]2N)c2ccncc21` was tested. Which INHIBITION did it give?
Its INHIBITION is 41.9%.

`Clc1ccc(OCCCN2CCN(c3cnccn3)CC2)cc1` was tested. Which INHIBITION did it give?
The INHIBITION was 54.4%.

Which INHIBITION does the source give for `Cc1ccc2c(n1)N(CCn1cccn1)CCN(C(=O)CC1CC1)C2` here?
Its INHIBITION is -1.64%.

How did the INHIBITION turn out when `Cc1cccc2c1NC1(CCCC1)NC2=O` was run?
The INHIBITION was 45.2%.

With `Cc1noc(-c2ccnc(Oc3ccc(CN4CCCC4)cc3C)c2)n1` as the compound, how does the INHIBITION read?
The INHIBITION was 89%.

For `COCCNC(=O)CN1CC=C(n2c(C)nc(=O)c3ccccc32)CC1`, which INHIBITION is on record?
The INHIBITION was 6.33%.

For `O=C(CCc1ccccc1F)NS(=O)(=O)c1ccc2c(c1)OCCCO2`, which INHIBITION is on record?
Its INHIBITION is 16%.

For `COc1ccc2c(C)c(C(=O)NC3CCOCC3)oc2c1`, which INHIBITION is on record?
The INHIBITION was -104%.

`CC(C)n1nc(CN(C)C)c2c1CN(CC1CC1)CC2` was tested. Which INHIBITION did it give?
Its INHIBITION is 20.1%.

Which INHIBITION does the source give for `O=C(CCCOc1ccccc1F)NCCCC(=O)Nc1cn[nH]c1` here?
The INHIBITION was 51.7%.

How did the INHIBITION turn out when `COc1ccc(C2=CCN(C(=O)C3CCCN(C(C)=O)C3)CC2)cc1` (centres undefined) was run?
The INHIBITION was 1.78%.

With `OCCCN1CCOC(c2ccc(F)cc2)C1` (centres undefined) as the compound, how does the INHIBITION read?
Its INHIBITION is 30.2%.

With `CNc1ccnc(NCCC(=O)Nc2ccccc2C)n1` as the compound, how does the INHIBITION read?
The INHIBITION was 28.4%.

How did the INHIBITION turn out when `COC(=O)N1CC[C@@]2(O)CCCC[C@H]2[C@@H]1c1ccc2c(c1)OCO2` was run?
The INHIBITION was 42.3%.

Which INHIBITION does the source give for `CC(Nc1ncnc2c1NC(=O)CN2)c1ccc2c(c1)OCO2` (centres undefined) here?
Its INHIBITION is 48.2%.

`C[C@@H]1CN(C2CCN(c3ccccc3F)CC2)CC[C@]1(C)O` was tested. Which INHIBITION did it give?
The INHIBITION was 7.31%.

How did the INHIBITION turn out when `CCS(=O)(=O)Cc1csc(-c2ccc(S(C)(=O)=O)cc2)n1` was run?
The INHIBITION was 3.4%.

With `CN(C)c1ccc(C(=O)N2CCCC2c2cnn(C)c2)cn1` (centres undefined) as the compound, how does the INHIBITION read?
The INHIBITION was -13.3%.

`COc1c(C2CCCN2C(=O)c2cnccn2)c(C)nn1C` (centres undefined) was tested. Which INHIBITION did it give?
The INHIBITION was 5.7%.

Which INHIBITION does the source give for `O=C1CN(Cc2cn(CC3CCCN(C4CCSCC4)C3)nn2)CCN1` (centres undefined) here?
The INHIBITION was 54.5%.

How did the INHIBITION turn out when `Cc1cc(CNC(=O)N2CCN(c3ccc(Cl)cn3)CC2)c(C)o1` was run?
The INHIBITION was 54.3%.

Which INHIBITION does the source give for `Cc1ccnc(C2CN(c3ncccn3)C2)n1` here?
Its INHIBITION is 25.15%.

`CNc1cc(C2CN(Cc3csc(C)n3)CCO2)nc(C)n1` (centres undefined) was tested. Which INHIBITION did it give?
The INHIBITION was 41.2%.

For `O=C(NC1CC1)N1CCCC2(CCCCN2)C1` (centres undefined), which INHIBITION is on record?
Its INHIBITION is 13.7%.

`Cc1nc(C2CCCN2CC(=O)NCCOc2cccc(F)c2)no1` (centres undefined) was tested. Which INHIBITION did it give?
Its INHIBITION is 2.8815%.

How did the INHIBITION turn out when `CC(=O)N1CCCN(C(=O)NCc2cccnc2OC(C)C)CC1` was run?
Its INHIBITION is -40.2%.

How did the INHIBITION turn out when `Cc1cc2nc(C(C)C)cc(N(C)CC3CCCN(CCO)C3)n2n1` (centres undefined) was run?
The INHIBITION was 58.5%.

Which INHIBITION does the source give for `CCc1nnc(NCc2cccc(OC)c2OC)o1` here?
Its INHIBITION is 50.2%.

With `c1ccc(-c2ncn(CCCN3CCOCC3)c2-c2ccncc2)cc1` as the compound, how does the INHIBITION read?
Its INHIBITION is 55.4%.

Which INHIBITION does the source give for `CC(C(=O)Nc1sccc1C(N)=O)N(C)CCOc1ccccc1` (centres undefined) here?
The INHIBITION was 94%.

With `CC(NC(=O)NCCCO)c1ccc2c(c1)NC(=O)CO2` (centres undefined) as the compound, how does the INHIBITION read?
Its INHIBITION is -11.4%.

For `OCC(O)CSCc1ccc(F)cc1Cl` (centres undefined), which INHIBITION is on record?
The INHIBITION was -15.6%.

For `CC(C)CC(C)N(C)C(=O)c1nc(S(C)(=O)=O)n2ccccc12` (centres undefined), which INHIBITION is on record?
The INHIBITION was 1.8%.

How did the INHIBITION turn out when `Cc1noc([C@@H]2CC[C@@H]3[C@@H](CCN3S(C)(=O)=O)O2)n1` was run?
Its INHIBITION is -10.3%.

For `Cc1ccccc1C(=O)N1CCC2(CCCN2CCN(C)C)CC1`, which INHIBITION is on record?
The INHIBITION was -35.6%.

How did the INHIBITION turn out when `CC(C)N1CCc2c(CNC(=O)c3nccn3C)cncc2C1` was run?
Its INHIBITION is 24%.

`OCCN1CCN(Cc2coc(-c3ccccc3)n2)CC1` was tested. Which INHIBITION did it give?
The INHIBITION was 59%.

Which INHIBITION does the source give for `COCCN1CCCN(C(=O)c2scnc2C)CC1` here?
The INHIBITION was -2.03%.
